Measured values reported in PubChem BioAssay (Tox21).
Records with an inconclusive call do not appear. Where a call stands in place of a potency, no number is given. Active and inactive are the calls of the source. Calls come from the whole dose curve; as a rule, active = well fitted cell-killing curve with a large enough effect in the repeat runs; inconclusive = weak or mixed curves; inactive = flat fitted curve, though single readings scatter.

Assay: qHTS assay to identify small molecule antagonists of the estrogen receptor beta (ER-beta) signaling pathway - cell viability counter screen (AID 1259382); note: nearly all actives have a fitted effect of over 55% in size
Details: ER-beta-UAS-bla HEK293T viability, CellTiter-Glo luminescence, 16 h; series mostly up to 92.4 µM
Source text: U.S. Tox21 Program National Center for Advancing Translational Sciences [NCATS] NIH Chemical Genomics Center [NCGC] U.S. Environmental Protection Agency [EPA] National Institutes of Environmental Health Sciences [NIEHS] National Toxicology Program [NTP] U.S. Food and Drug Administration [FDA] Tox21 Assay Overview: Estrogen receptor (ER), a nuclear hormone receptor, plays an important role in development, metabolic homeostasis and reproduction. Two subtypes of ER, ER-alpha and ER-beta, have similar expression patterns with some uniqueness in both types. Endocrine disrupting chemicals (EDCs) and their interactions with steroid hormone receptors like ER causes disruption of normal endocrine function. To identify the compounds that inhibit ER signaling, an ER-beta-UAS-bla GripTite cell line (Life Technologies, Madison, WI, USA) containing a beta-lactamase reporter gene under the control of an UAS response element was used to screen Tox21 10K compound library. The cytotoxicity of the Tox21 compound library against the ER-beta-bla cell line was tested in parallel by measuring the cell viability using CellTiter-Glo assay in the same wells.
Tox21 Assay Protocol Summary: ER-beta-UAS-bla HEK293T cells were dispensed at 2,000 cells/4 uL of assay medium containing 2% charcoal stripped FBS per well into black wall/clear-bottom 1536-well plates using a Multidrop Combi (ThermoFisher Scientific, Waltham, MA) dispenser. After the assay plates were incubated at a 37C and 5% CO2 for 6 hr, 23 nL of compounds dissolved in DMSO, positive controls or DMSO only was transferred to the assay plate by a Pintool station (Kalypsys, San Diego, CA), followed by addition of 1 uL (1nM as final concentration) of 17-beta-estradiol (E2) in assay medium using a Flying Reagent Dispenser (FRD, Aurora Discovery, San Diego, CA). The plates were incubated at 37C and 5% CO2 for 16 hr. Then 1 uL of LiveBLAzer B/G FRET substrate was added using a Flying Reagent Dispenser, the plates were incubated at room temperature for 2 hours, and fluorescence intensity was measured by an Envision plate reader (PerkinElmer, Shelton, CT). For cell viability readout that measures cytotoxicity, 4 uL/well of CellTiter-Glo reagent was added into the assay plates using a FRD. After 30 min incubation at room temperature, the luminescence intensity in the plates was measured using a ViewLux (PerkinElmer) plate reader.
Potency is the fitted concentration of half-maximal effect.

| Structure (SMILES) | Potency |
| --- | --- |
| NC(=O)CCCCC1CCSS1 (stereo not given) | inactive |
| CCN1CCCC(OC(=O)C(c2ccccc2)c2ccccc2)C1 (stereo not given) | inactive |
| CCCCc1ccc2cccc(S(=O)(=O)O)c2c1 | inactive |
| CCCCCN(CCCCC)C(=O)C(CCC(=O)O)NC(=O)c1ccc(Cl)c(Cl)c1 (stereo not given) | inactive |
| C1=C\CC/C=C\CC/C=C\CC/1 | inactive |
| CCCc1ccc(N)cc1 | inactive |
| C=CC(=O)OCCCCCC | inactive |
| C=C(C)[C@H]1CC=C(C)CC1 | inactive |
| Cc1ccccc1Br | inactive |
| C=C(C)C(=O)OCCC(C)OC(=O)C(=C)C (stereo not given) | inactive |
| CCn1c(=O)c2c(nc(/C=C/c3ccc(OC)c(OC)c3)n2C)n(CC)c1=O | inactive |
| CO[Si](OC)(OC)OC | inactive |
| C=CCn1c(=O)n([C@@H]2O[C@H](CO)[C@@H](O)[C@H]2O)c2nc(N)[nH]c(=O)c21 | inactive |
| CCC(=O)c1cccc(Cl)c1 | inactive |
| COc1ccc2cc(C=O)ccc2c1 | inactive |
| CCO[Si](CCCN=C=O)(OCC)OCC | inactive |
| NS(=O)(=O)c1cc2c(cc1Cl)NC(CSCc1ccccc1)=NS2(=O)=O | inactive |
| Nc1[nH]c(=O)ncc1F | inactive |
| CCCOc1ccccc1-c1nc2n[nH]nc2c(=O)[nH]1 | inactive |
| Cc1c(F)cc2c(=O)c(C(=O)O)cn3c2c1CCC3C (stereo not given) | inactive |

| Structure (SMILES) | Potency |
| --- | --- |
| CCCCCCCCCCCCCCCCCC(=O)OCCCCCCCCCCCCCC(C)C | inactive |
| C(=C(c1ccccc1)c1ccccc1)c1ccccc1 | inactive |
| CC(C)(C)OC(=O)N1C[C@@H](F)C[C@H]1C(=O)O | inactive |
| CSc1nc(NC2CC2)nc(NC(C)(C)C)n1 | inactive |
| COCc1ccc(COC)cc1 | inactive |
| CC/C=C\C#N | inactive |
| CCN(CC)C(=O)c1ccc(O)c(OC)c1 | inactive |
| O=C1CC2(CCCC2)CC(=O)N1 | inactive |
| CCCCCCCCCCCCCCC | inactive |
| COc1cc(CCC(C)=O)ccc1O | inactive |
| Nc1cc(C(Cl)=C(Cl)Cl)c(S(N)(=O)=O)cc1S(N)(=O)=O | inactive |
| C=CCOc1nc(OCC=C)nc(OCC=C)n1 | inactive |
| COc1cccc(OC)c1 | inactive |
| NCCNC(=O)c1ccc(Cl)cn1 | inactive |
| CC(=O)OC(C)(C)C | inactive |
| O=C(O)c1cccc(C(=O)O)n1 | inactive |
| CN(C)C(=O)Nc1ccccc1 | inactive |
| COC(C(=O)O)c1ccccc1 (stereo not given) | inactive |
| CCCC(C)C(=O)O (stereo not given) | 37 µM (active) |
| NC(CS)C(=O)O (stereo not given) | inactive |
